Consider 18 molecules from the supplement of paper PMC10849652.

Targets with a hit are over-represented here; the source holds about 7,900 in all. About 0.6% of all pairs of compound and target were hits.

The test deals with YAE1 (UniProt Q9NRH1). Nature of the test: log2 fold change, soluble protein after heating vs DMSO (PISA); higher = thermal stabilisation; K562 cells, 10 uM, 30 min; active = over 0.2 and 3.5 SD of the protein, either way, in both replicates (recomputed). In a few lines: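 Soluble protein was defined as the supernatant after 21,000xg for 90 min. It came from K562 cells at 2×10^6 cells/mL given 10 μM compound for 30 min, heated in aliquots for 3 min across 48°C-58°C, pooled, and extracted in PBS with 0.5% NP-40 at 4°C, and was quantified by TMTpro 16plex LC-MS/MS with equalised channel sums. Thermal stability against control samples, from duplicates, is reported as log2 fold change.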
Chain of YAE1 (Q9NRH1 whole entry, looked up): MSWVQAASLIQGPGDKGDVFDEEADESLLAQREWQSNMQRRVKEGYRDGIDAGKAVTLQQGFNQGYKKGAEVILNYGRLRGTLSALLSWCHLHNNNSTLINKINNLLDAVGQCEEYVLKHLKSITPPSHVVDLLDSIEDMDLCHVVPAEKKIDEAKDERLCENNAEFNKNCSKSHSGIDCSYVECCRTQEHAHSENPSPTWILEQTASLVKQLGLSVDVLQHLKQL
For `NC(=O)c1cnc(N[C@@H]2CCCC[C@@H]2N)nc1Nc1cccc(-n2nccn2)c1`, the log2 fold change was -0.038 (inactive).
With `CC(C)N(C[C@H]1O[C@@H](n2cnc3c(N)ncnc32)[C@H](O)[C@@H]1O)[C@H]1C[C@@H](CCc2nc3cc(C(C)(C)C)ccc3[nH]2)C1` [pinometostat], the log2 fold change was 0.011 (inactive).
With `C[C@@H](Oc1cc(-c2cnn(C3CCNCC3)c2)cnc1N)c1c(Cl)ccc(F)c1Cl` [crizotinib] the figure was -0.018 (inactive).
With `O=C1NC(=NCc2cccs2)S/C1=C\c1ccc2ncccc2c1` the figure was -0.018 (inactive).
With `Cc1cn(-c2cc(NC(=O)c3ccc(C)c(Nc4nccc(-c5cccnc5)n4)c3)cc(C(F)(F)F)c2)cn1` [nilotinib], the log2 fold change is -0.023 (inactive).
Regarding `Cc1cccc(-c2[nH]c(C(C)(C)C)nc2-c2ccc3nccnc3c2)n1`, the log2 fold change was 0.019 (inactive).
With `CN1CCc2c(c3ccccc3n2Cc2ccc(C(=O)NO)cc2)C1` [Tubastatin A], the log2 fold change is -0.018 (inactive).
For `CC[C@@H]1C(=O)N(C)c2cnc(Nc3ccc(C(=O)NC4CCN(C)CC4)cc3OC)nc2N1C1CCCC1`, the log2 fold change was -0.022 (inactive).
With `CNC(=O)c1ccc(Nc2ncc(C(F)(F)F)c(NCc3nccnc3N(C)S(C)(=O)=O)n2)cc1` [defactinib] the figure was 0.026 (inactive); with `CN1CCC(CNc2ccc3ncc(-c4cccc(OC(F)(F)F)c4)n3n2)CC1`, 0.057 (inactive); with `NC1(Cc2ccc(Cl)cc2)CCN(c2ncnc3[nH]ccc23)CC1`, -0.022 (inactive).
With `Cn1cncc1[C@@](N)(c1ccc(Cl)cc1)c1ccc2c(c1)c(-c1cccc(Cl)c1)cc(=O)n2C` [tipifarnib] the figure was -0.008 (inactive); with `Cc1cc(Nc2cc(N3CCN(C)CC3)nc(Sc3ccc(NC(=O)C4CC4)cc3)n2)n[nH]1` [tozasertib], 0.033 (inactive).
With `O=C(Nc1cccc(Nc2ncc(Br)c(NCCc3cnc[nH]3)n2)c1)N1CCCC1` the figure was -0.084 (inactive).
On to `c1cc(OCCN2CCCCC2)cc(-c2n[nH]c3ccc(-c4nnc[nH]4)cc23)c1`, for which the log2 fold change is -0.001 (inactive).
With `O=C1c2ccccc2-c2n[nH]c3cccc1c23` the figure was -0.048 (inactive).
For `CC(=O)c1cnc2ccc(-c3cc(Cl)c(O)c(Cl)c3)nc2c1N[C@H]1CC[C@H](CN(C)C)CC1`, the log2 fold change was 0.078 (inactive).
In the case of `O=C(Nc1nc2ccccc2n1CCN1CCOCC1)c1cccc([N+](=O)[O-])c1` [IRAK-1-4 Inhibitor I], the log2 fold change was 0.103 (inactive).
